Usually inhibition stands for the drop in the measured response relative to a control, in per cent.

Results on 27 molecules are retold here after PubChem BioAssay AID652010 (The Scripps Research Institute Molecular Screening Center, 2013).

Among all 370,000 compounds or so, about 4,100 (1.1%) were called active. The sample as a whole holds a higher share of actives than the screen did. Values without a mark were called inactive.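 Rule for the calls: active = inhibition above the mean over all tested compounds plus 3 SD (cut at about 3.6% in these data); inactive = the rest.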

This assay is described as follows: relief of DAX-1 repression of SF-1 activity – cell-based, luminescence, SF-1 (NR5A1), full-length DAX-1, primary screen (AID 652010).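 Note: 0% = DAX-1 cells with DMSO and 100% = cells lacking DAX-1 with DMSO.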 The following applies: HEK293T StAR-luciferase reporter, SF-1/DAX-1 repression relief; at 6.8 µM; stronger effect = higher value.
Take `NS(=O)(=O)c1ccc2nc(NC(=O)C3=COCCO3)sc2c1`: the inhibition was 9.6% (active). As for `COc1ccc(C(=O)NCCSc2ccccc2C)cc1`, the figure is 2.33%; as for `CCCCOCCCNC(=O)C[C@H]1C[C@@]2(C(=O)OC)C(=C[C@H](COCc3ccccc3)O[C@@H]2C)N(Cc2cccc3ccccc23)C1=O`, -0.91%; as for `CN(C)c1ccc(NC(=O)CSc2n[nH]c(-c3ccco3)n2)cc1`, -1.06%. As for `COC(=O)c1cc(S(=O)(=O)N2CCN(C(=O)C3CCCO3)CC2)cn1C` (configuration not stated), the figure is 0.73%. As for `Cc1ccc(Nc2c(F)c(F)c(F)c(F)c2C(=O)O)c(C)c1`, the figure is 0.38%; as for `Cc1ccccc1Nc1nc(N)nc(CSc2nnc3ccccn23)n1`, 0.79%; as for `Nc1ccc2nn(-c3ccc(Cl)cc3)nc2c1`, 4.89% (active). For `CC(=O)NC(c1cccc(F)c1)c1nc(-c2cccc(F)c2)cs1` (configuration not stated), the inhibition was -0.34%. Regarding `CCCCCCCCN1C(=O)[C@@H](CC(=O)N2CCN(C(=O)OCC)CC2)C[C@@]2(C(=O)OC)C1=C[C@H](C1CCCC1)O[C@@H]2C`, the inhibition was 0.13%. Consider `Cc1ccccc1OCC(=O)Nc1ccc(N2CCN(C(=O)C(C)C)CC2)c(Cl)c1`, for which the inhibition is -2.45%. To `Cc1ccc(CSc2nnc(SCC(=O)NN=Cc3cc(Br)ccc3F)s2)cc1` belongs -0.52%. For `O=C(NCC(=O)N1CCCCCCC1)c1ccccc1Cl`, the inhibition is -0.28%.

As to `Nc1nc2c(ncn2[C@@H]2O[C@H](CNCc3ccc(OCCCN4CCOCC4)cc3)[C@@H](O)[C@H]2O)c(=O)[nH]1`, the inhibition is 1.17%.

`Nc1c(C(=O)Nc2ccc3c(c2)OCCO3)nnn1Cc1ccccc1`: the inhibition is 11.8% (active).

Regarding `O=C(CSc1nc2sc3c(c2c(=O)n1-c1ccccc1)CCCC3)NN=Cc1ccc(OCc2ccccc2)cc1`, the inhibition was 0.1%.

For the molecule `Cc1ccc(-n2cc3ccc([N+](=O)[O-])cc3n2)cc1`, the inhibition was 4.78% (active).

As to `CN(CC(=O)Nc1ccc(F)cc1)CC(=O)N1CCCCC1`, the inhibition is 3.7% (active). To `CCOC(=O)[C@@]12CN(C(=O)OC(C)(C)C)CC=C1N(Cc1ccc(OC)cc1)C(=O)[C@H]2CC(=O)NCc1ccc(OC)c(OC)c1` belongs -0.16%. As for `COC(=O)[C@@]12CCCCC3=C1N(CCC3)C(=O)[C@H]2CC(=O)NCc1cccc2ccccc12`, the figure is -0.9%; as for `CN(C)S(=O)(=O)c1ccc(C(=O)NCC2(N3CCOCC3)CCCCC2)cc1`, 3.47%. To `COC(=O)c1ccccc1-n1cc(COC(=O)NCCc2ccccc2)nn1` belongs -0.35%. `CCC(=O)Nc1ccc2c(c1)C(=O)N(C)[C@H]1CC[C@H](CC(=O)NCCOC)O[C@@H]1CO2`: the inhibition was 0.92%. As for `Cc1c(C(=O)NC2CCCCC2)oc2ccccc12`, the figure is 0.4%; as for `O=C(Oc1cccc(NC2=NS(=O)(=O)c3ccccc32)c1)c1ccncc1`, 0.31%. To `CCN(CCCNC(=O)c1ccc2c(c1)NC(=O)CN2C)c1cccc(C)c1` belongs -0.89%; to `O=C(Nc1ccn(Cc2ccccc2)n1)c1n[nH]c([N+](=O)[O-])c1Cl`, 5.27% (active).
